The record followed here is the supplement of paper PMC10849652.

The full data set covers some 8,800 targets. This sample favours those with a hit. About 0.5% of all pairs of compound and target were hits. Unmarked numbers belong to inactive results.

Experiment in all cases: log2 fold change, soluble protein after heating vs DMSO (PISA); higher = thermal stabilisation; K562 lysate, 10 uM; active = over 0.2 and 3.5 SD of the protein, either way, in both replicates (recomputed)
Compound in assay [1]: C1=CC=C(C=C1)[C@H](COC2=CC3=C(C=C2)NC(=O)N3)NC(=O)C4=CC=CN(C4=O)CC5=CC(=C(C=C5)F)F
Put shortly: (§1)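 Thermal stability, expressed as log-two fold change relative to solvent controls, is given from duplicates. Crude K562 extract in PBS pH 7.4 with 1 mM MgCl2, at 1 mg/mL protein, was treated with 10 μM compound for 30 min and heated in aliquots for 3 min across 48°C-58°C. After pooling, adjustment to 0.5% NP-40 at 4°C and centrifugation at 21,000xg for 90 min, supernatant protein was measured by TMTpro 16plex LC-MS/MS with channel sums equalised.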

Compound in assay [2]: CC1=C(SC2=C1C(=N[C@H](C3=NN=C(N32)C)CC(=O)N)C4=CC=C(C=C4)Cl)C
In a few lines: as §1

Compound in assay [3]: CC1=C2C(=CC=C1)N=C(N(C2=O)C3=CC=CC=C3C)CN4C=NC5=C(N=CN=C54)N
In a few lines:
as §1

Compound in assay [4]: Cc1sc2c(c1C)C(c1ccc(Cl)cc1)=N[C@@H](CC(=O)OC(C)(C)C)c1nnc(C)n1-2
Put shortly:
as §1

Compound in assay [5]: c1ccc([C@@H]2C[C@H]2NC2CCNCC2)cc1
Put shortly: as §1

UniProt Q00537, sequence (Q00537 whole entry, looked up): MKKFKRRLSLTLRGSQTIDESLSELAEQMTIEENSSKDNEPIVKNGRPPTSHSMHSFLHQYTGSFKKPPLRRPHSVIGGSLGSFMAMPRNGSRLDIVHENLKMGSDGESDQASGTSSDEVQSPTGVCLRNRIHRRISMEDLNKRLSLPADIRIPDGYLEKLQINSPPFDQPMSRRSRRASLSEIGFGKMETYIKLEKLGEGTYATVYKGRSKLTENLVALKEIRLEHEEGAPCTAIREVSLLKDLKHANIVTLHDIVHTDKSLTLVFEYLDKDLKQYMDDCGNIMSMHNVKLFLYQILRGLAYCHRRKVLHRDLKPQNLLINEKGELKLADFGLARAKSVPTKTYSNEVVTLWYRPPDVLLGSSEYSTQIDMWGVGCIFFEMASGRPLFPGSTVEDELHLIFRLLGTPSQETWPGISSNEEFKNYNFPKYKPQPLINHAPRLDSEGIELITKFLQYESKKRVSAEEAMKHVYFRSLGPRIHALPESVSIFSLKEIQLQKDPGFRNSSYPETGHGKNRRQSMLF
UniProt P49918, sequence (P49918 whole entry, looked up): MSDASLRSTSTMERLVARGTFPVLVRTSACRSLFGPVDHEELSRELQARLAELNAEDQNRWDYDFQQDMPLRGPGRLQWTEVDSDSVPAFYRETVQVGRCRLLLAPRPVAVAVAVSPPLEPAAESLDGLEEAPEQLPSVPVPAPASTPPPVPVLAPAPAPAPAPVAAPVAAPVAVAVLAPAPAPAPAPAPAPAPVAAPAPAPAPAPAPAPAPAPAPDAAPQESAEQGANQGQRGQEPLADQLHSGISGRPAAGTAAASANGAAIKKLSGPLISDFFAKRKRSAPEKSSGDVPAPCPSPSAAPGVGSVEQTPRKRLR
UniProt Q14692, sequence (Q14692 whole entry, looked up): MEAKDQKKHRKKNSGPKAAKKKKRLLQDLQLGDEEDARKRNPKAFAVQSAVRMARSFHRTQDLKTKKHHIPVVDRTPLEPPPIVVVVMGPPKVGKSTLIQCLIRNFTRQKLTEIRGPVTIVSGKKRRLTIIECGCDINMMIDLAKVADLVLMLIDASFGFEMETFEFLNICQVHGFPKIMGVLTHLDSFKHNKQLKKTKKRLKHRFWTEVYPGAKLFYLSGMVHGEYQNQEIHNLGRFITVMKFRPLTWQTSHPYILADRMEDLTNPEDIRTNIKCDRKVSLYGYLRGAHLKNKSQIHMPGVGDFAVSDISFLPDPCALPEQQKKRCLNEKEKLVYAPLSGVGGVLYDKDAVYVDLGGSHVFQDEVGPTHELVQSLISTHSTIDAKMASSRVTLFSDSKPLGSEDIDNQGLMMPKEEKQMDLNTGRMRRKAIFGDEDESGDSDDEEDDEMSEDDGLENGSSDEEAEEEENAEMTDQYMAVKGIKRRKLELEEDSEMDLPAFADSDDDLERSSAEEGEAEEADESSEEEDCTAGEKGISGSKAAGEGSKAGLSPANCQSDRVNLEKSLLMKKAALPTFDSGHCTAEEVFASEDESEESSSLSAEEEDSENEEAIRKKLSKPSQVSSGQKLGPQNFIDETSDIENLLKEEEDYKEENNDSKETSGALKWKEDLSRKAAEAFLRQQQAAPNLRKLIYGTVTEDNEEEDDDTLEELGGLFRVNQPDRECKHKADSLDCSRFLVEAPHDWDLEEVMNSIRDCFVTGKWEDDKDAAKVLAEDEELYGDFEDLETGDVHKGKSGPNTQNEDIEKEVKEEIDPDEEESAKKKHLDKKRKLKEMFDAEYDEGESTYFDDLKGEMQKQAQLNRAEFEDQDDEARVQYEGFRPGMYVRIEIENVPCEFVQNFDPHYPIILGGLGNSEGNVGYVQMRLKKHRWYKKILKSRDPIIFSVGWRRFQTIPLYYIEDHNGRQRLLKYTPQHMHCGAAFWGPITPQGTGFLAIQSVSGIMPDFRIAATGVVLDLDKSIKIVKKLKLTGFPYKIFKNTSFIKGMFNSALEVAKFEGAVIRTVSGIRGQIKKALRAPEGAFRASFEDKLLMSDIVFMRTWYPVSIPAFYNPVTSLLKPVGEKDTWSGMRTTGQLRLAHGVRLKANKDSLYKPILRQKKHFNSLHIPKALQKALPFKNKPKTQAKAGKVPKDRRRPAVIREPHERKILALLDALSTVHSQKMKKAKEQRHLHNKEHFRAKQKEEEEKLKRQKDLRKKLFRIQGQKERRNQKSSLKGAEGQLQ
UniProt Q06187, sequence (Q06187 whole entry, looked up): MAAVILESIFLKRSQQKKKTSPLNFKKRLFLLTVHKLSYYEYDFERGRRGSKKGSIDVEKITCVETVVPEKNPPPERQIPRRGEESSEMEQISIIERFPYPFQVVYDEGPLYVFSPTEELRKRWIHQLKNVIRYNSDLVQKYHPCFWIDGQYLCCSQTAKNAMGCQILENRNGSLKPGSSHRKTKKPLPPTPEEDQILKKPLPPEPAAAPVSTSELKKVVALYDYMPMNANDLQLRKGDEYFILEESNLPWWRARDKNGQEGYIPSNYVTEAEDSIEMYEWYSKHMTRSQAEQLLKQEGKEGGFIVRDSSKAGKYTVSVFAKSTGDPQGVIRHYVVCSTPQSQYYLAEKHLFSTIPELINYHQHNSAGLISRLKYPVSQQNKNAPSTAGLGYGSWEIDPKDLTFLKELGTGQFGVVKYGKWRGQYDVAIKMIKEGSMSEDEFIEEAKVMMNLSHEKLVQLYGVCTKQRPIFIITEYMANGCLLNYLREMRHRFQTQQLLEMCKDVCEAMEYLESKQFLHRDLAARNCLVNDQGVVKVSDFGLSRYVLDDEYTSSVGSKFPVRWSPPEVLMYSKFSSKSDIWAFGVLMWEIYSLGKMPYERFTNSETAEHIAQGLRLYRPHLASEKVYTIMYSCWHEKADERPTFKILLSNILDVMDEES
UniProt Q5BKX5, sequence (Q5BKX5 whole entry, looked up): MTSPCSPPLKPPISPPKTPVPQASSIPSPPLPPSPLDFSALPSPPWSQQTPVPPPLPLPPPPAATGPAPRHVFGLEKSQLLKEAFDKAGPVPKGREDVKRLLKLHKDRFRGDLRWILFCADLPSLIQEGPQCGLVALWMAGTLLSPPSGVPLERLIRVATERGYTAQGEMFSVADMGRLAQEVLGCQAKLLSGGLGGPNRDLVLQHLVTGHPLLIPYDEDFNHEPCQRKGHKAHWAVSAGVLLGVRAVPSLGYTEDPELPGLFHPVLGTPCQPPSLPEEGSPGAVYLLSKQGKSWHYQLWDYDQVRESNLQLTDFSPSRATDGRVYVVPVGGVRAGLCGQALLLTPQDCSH
UniProt Q9NXV6, sequence (Q9NXV6 whole entry, looked up): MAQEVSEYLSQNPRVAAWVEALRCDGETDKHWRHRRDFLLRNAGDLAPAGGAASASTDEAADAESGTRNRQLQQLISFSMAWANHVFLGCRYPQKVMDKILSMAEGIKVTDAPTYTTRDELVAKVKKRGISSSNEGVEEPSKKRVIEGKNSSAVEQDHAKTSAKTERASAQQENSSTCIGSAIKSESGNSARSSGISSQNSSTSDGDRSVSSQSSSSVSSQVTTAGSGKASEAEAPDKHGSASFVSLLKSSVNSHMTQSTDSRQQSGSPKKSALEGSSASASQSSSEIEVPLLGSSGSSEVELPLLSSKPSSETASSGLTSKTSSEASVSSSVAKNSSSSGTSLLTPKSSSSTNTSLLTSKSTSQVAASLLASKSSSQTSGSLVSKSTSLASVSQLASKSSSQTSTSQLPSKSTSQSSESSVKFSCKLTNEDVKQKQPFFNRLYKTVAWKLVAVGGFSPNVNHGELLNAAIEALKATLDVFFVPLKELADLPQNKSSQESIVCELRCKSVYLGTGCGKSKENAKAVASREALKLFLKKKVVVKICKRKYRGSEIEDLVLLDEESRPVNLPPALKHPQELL
UniProt P55211, sequence (P55211 whole entry, looked up): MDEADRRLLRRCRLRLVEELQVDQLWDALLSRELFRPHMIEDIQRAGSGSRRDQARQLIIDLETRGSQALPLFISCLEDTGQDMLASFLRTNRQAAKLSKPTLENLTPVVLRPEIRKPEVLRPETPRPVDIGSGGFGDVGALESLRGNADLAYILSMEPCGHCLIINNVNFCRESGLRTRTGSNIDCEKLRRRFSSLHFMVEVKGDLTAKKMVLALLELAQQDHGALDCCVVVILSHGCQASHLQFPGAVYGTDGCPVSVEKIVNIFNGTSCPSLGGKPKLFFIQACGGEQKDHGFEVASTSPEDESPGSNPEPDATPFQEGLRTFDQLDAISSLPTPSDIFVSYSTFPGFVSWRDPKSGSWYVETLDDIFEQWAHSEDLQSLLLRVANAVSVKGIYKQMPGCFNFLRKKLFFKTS
UniProt Q8WYN0, sequence (Q8WYN0 whole entry, looked up): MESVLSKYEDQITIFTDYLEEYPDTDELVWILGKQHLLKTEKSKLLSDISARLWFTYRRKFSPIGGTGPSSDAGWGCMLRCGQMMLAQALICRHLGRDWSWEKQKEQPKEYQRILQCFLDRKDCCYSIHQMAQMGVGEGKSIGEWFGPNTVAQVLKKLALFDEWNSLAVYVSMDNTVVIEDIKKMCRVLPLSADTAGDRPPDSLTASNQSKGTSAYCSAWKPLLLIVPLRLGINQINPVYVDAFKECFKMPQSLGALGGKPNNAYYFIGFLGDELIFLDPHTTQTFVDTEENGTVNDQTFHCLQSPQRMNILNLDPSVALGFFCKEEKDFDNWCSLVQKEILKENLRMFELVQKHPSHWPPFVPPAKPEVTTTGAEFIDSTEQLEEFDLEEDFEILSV
UniProt Q14012, sequence (Q14012 whole entry, looked up): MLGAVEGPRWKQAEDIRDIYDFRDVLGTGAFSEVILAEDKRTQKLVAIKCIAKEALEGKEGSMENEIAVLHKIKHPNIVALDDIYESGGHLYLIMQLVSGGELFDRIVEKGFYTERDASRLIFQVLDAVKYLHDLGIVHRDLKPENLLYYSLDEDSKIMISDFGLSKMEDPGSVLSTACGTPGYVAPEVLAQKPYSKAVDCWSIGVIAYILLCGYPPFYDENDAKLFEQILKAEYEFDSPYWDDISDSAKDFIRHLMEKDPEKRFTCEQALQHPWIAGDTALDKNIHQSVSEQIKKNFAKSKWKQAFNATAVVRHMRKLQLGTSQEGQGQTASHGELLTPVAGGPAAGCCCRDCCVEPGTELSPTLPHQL

With CDKN1C (UniProt P49918), the log2 fold change in assay [1] is 0.035; in assay [2], -0.012; in assay [3] it was 0.185; in assay [4], 0.094; in assay [5] it was 0.025.
On the same counts, the results for BMS1 (UniProt Q14692) are 0.047, -0.036, 0.027, 0.013 and -0.029.
Turning to CHD3 isoform 3 (UniProt Q12873), the log2 fold change in assay [1] is -0.009; in assay [2], 0.027; in assay [3], 0.024; in assay [4] it was 0.035; in assay [5] it was 0.038.
The like results for CDKN2AIP (UniProt Q9NXV6) were, in that order, 0.01, 0.024, 0.027, -0.041 and -0.013.
On the same counts, the results for CASP9 (UniProt P55211) are 0.041, -0.024, 0.019, -0.05 and -0.048.
With CDCA8 (UniProt Q53HL2), the log2 fold change in assay [1] is 0.038; in assay [2] it was 0.037; in assay [3], -0.213; in assay [4], -0.048; in assay [5] it was 0.104.
Turning to CELF2 isoform 3 (UniProt O95319), the log2 fold change is -0.009 in assay [1]; -0.012 in assay [2]; 0.005 in assay [3]; 0.012 in assay [4]; 0.08 in assay [5].
The like results for C19orf54 (UniProt Q5BKX5) were, in that order, 0.04, 0.102, -0.007, 0.033 and 0.043.
The like results for CDK17 isoform 2 (UniProt Q00537) were, in that order, 0.072, 0.099, 0.109, 0.072 and -0.146.
As to ATR (UniProt Q13535), the log2 fold change was -0.061 in assay [1]; -0.036 in assay [2]; -0.04 in assay [3]; 0.003 in assay [4]; -0.095 in assay [5].
On the same counts, the results for CAMK1 (UniProt Q14012) are 0.096, 0.014, -0.007, 0.026 and -0.047.
Turning to ATG4A (UniProt Q8WYN0), the log2 fold change in assay [1] was 0.008; in assay [2] it was 0.022; in assay [3] it was 0.068; in assay [4], -0.01; in assay [5], -0.103.
The like results for BTK isoform 2 (UniProt Q06187) were, in that order, -0.049, -0.033, 0.012, -0.002 and -0.064.
Take BRD4 (UniProt O60885): the log2 fold change in assay [1] is 0.022; in assay [2], 0.868 (active); in assay [3], 0.003; in assay [4], 0.415 (active); in assay [5] it was -0.015.
